Several values for one entry are separate records, joined by “and”; a condition that tells them apart may be missing. Identical values can stand only once. About 83,000 compounds went through this panel and 20% of them were active in at least one assay; those are over-represented in the sample as a whole.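 Activity criterion: percent growth below 10, measured after cells in 96-well plates were exposed to a single compound concentration for 48 hours.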 Values without a mark were called inactive. Activity calls are given as the source filed them.

The subject of the assay is MDA-MB-468 breast. Kind of assay: NCI-60 one-dose screen, 48 h (100 = growth as untreated, 0 = no growth, -100 = all killed). To be noted: 10 µM unless noted.
Turning to `COc1ccc2c(c1)/C(=C\c1c[nH]c3ccc(OC)cc13)C(=O)N2`, the growth is -22.5% (active).

In the case of `CC(C)N1CCN(c2ccc(OC[C@H]3CO[C@](Cn4cncn4)(c4ccc(Cl)cc4Cl)O3)cc2)CC1`, the growth was 78.9%.

On to `C=C(C)CCC(C)N1CCC(N2CCC(C(=O)NCCc3ccccc3)CC2)CC1` (stereo not given), for which the growth was 48.4%.

As for `Cc1ccc(CNc2c3ccccc3nc3ccccc23)cc1`, the growth is 7.18% (active).

Consider `CCN(CC)c1ccc(/C=C\c2cc(C)c3cc(C)ccc3n2)cc1`, for which the growth was 1.26% (active).

On to `Cc1ccc(C(=O)c2ccc(CC(=O)NN3C(=O)c4ccccc4C3=O)n2C)cc1`, for which the growth was 93%.

With `CCN1C[C@@H](C)n2c(c(O)c3c(=O)n(Cc4ccc(F)c(Cl)c4)nc(C(=O)NC)c32)C1=O`, the growth was 45%.

Turning to `COc1ccc(-c2nc(N)ncc2Oc2ccccc2OC)c(O)c1`, the growth is -2.89% (active).

For the compound `Nc1c(C(=O)Nc2cccc3ccccc23)sc2nc3c(cc12)CCCCC3`, the growth is 37.1%.

`Fc1ccc(NC(=S)c2ccccc2)cc1`: the growth is 97.5%.

For the compound `Nc1ccc(CC(=O)O)c(N)c1`, the growth was 88.5%.

For `CCC(CC)N1C(=O)/C(=c2\sc3n(c2=O)C2C(NN=3)N(CC)C(=O)N2CC)c2ccccc21` (stereo not given), the growth is 42.8%.

Consider `CC(=O)O[C@H]1CC[C@]2(C)[C@H]3CC[C@@H]4[C@H]5[C@H](C(C)C)CC[C@]5(C(=O)OCC(CO)(CO)N=C(N)N)CC[C@@]4(C)[C@]3(C)CC[C@H]2C1(C)C`, for which the growth is -25.5% (active).

On to `C#Cc1cccc(NC(=O)Nc2ccc(NC(=O)CCl)cc2)c1`, for which the growth was -53.7% [8.25 µM] (active).

For `CN1CCN(c2ccc(/C=N/n3cnc4oc(-c5ccccc5)cc4c3=N)cc2)CC1`, the growth is 97.6%.

Turning to `NS(=O)(=O)c1ccc(Nc2nc(N/N=C/c3ccc([N+](=O)[O-])cc3)nc(Nc3ccccc3)n2)cc1`, the growth was 1.11% (active).

Turning to `Cc1ccc(C(=O)Nc2ccc(CNCCN3CCNCC3)c(C(F)(F)F)c2)cc1C#Cc1cnc2cccnn12`, the growth was -83% (active).

For the compound `COc1ccc2c(c1)C(C)Cc1c(ncnc1-n1cnc3ccccc31)N2C` (stereo not given), the growth was 27.3%.

Take `O=C(/C=C/c1cc2ccccc2[nH]c1=O)c1ccc2c(c1)OCO2`: the growth is 114%.

For the compound `Cc1nc2scc(-c3ccc(Cl)cc3)n2c(=O)c1CCN1CCOCC1`, the growth is 112%.

Consider `C/C=C\COc1cc(C)c(Cl)cc1Cl`, for which the growth is 91.5%.

For the compound `CN(C)CCCC1(c2ccc(F)cc2)OCc2cc(-c3ccc4cc[nH]c4c3)ccc21` (stereo not given), the growth is -27.1% (active).

Consider `Cc1c2c(cc[n+]1Cc1ccccc1)c1ccc(OCC3CCCCC3)cc1n2CC1CCCCC1`, for which the growth was -86.6% (active).

As for `CCN(CC)CCCNC(=O)c1ccc(N)cc1O`, the growth was 85.7%.

On to `CC(C)=NNC(N)=S`, for which the growth was 10.6%.

Regarding `O=C(N/N=C/c1cccc2ccccc12)C1CC1`, the growth is 120% and 106%.

Turning to `CC1(C)N=C(N)N=C(N)N1c1cccc(CCc2ccccc2)c1`, the growth is 16.6%.

For `CC1=NC2=CC=CC3=NC(C(Cl)(Cl)Cl)=NC(=N1)N23`, the growth is 90.2%.

For `Cc1ccc(-c2nc3nc(-c4ccc(Cl)cc4)nc(N4CCCNCC4)c3o2)cc1`, the growth was -54.2% (active).

In the case of `CNc1ccc(Nc2cccc(C)c2)c2c1C(=O)c1ccccc1C2=O`, the growth is -13.1% (active).

In the case of `C#CCOc1ccc(-c2csc(NC(=O)C=C)n2)cc1NS(=O)(=O)c1cccc2c(N(C)C)cccc12`, the growth was 11.3%.

As for `Nc1cc(-c2ccc(Cl)cc2)nn1-c1nc(-c2ccc(Br)cc2)cs1`, the growth was 99.4%.

`O=C(Nc1cccc(-n2cc(-c3ccncc3)c(-c3cc(O)cc(Cl)c3)n2)c1)Nc1ccc(Cl)c(Cl)c1`: the growth was -1.88% (active).

For `CN1CCN(Cc2ccc(NC(=O)c3cncc(C#Cc4cnc(N)nc4)c3)cc2C(F)(F)F)CC1`, the growth was 36%.

With `COc1ccc(-n2nc(C)c3c(Nc4ccc(NC(=O)Nc5ccc(Cl)c(C(F)(F)F)c5)cc4)ncnc32)cc1`, the growth is -19.9% (active).

For the compound `O=C1/C(=C/c2ccccc2)SC(=Nc2ccccc2)N1Nc1ccccc1`, the growth was 1.39% (active).

For the compound `COC(=O)[C@]12CC[C@@H](C)[C@H](C)[C@@H]1C1=CC[C@@H]3[C@@]4(C)C(C=O)=C[C@@](C)(COS(C)(=O)=O)[C@@H]4C(=O)C[C@@]3(C)[C@]1(C)CC2`, the growth was 38%.

As to `Cc1cc(C)c(O)c(CNCCCCCCNCc2cc(C)cc(C)c2O)c1`, the growth was -72.2% (active).

In the case of `Cc1ccc(/C(C#N)=C/c2ccc3c(c2)OCO3)cc1`, the growth is 43.9%.

Regarding `Cn1nc(C(F)(F)F)cc1-c1cc(Cl)c(OCc2ccc(Cl)cc2)c(-c2ccc(Cl)c(C(F)(F)F)c2)c1O`, the growth is -16.1% (active).

These data come from PubChem BioAssay (NCI).
